Source: PubChem BioAssay
Shown are actives, neighbours in structure and some others; about 32% of the full set was active somewhere.
CYP2C9 act = human CYP2C9 activators, primary screen, biochemical, luminescence; recombinant CYP2C9, luciferin-H conversion; active compounds read high; factor 1 = untreated enzyme, 0 = blocked; Cytochrome P450 2C9 (Homo sapiens), P11712; activation factor at 5 µM; actives 1.4% (n = 96,000);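 active = activation factor of 2 or more for CYP2C9 at a 5 µM dose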
Target sequence (P11712 whole entry, looked up): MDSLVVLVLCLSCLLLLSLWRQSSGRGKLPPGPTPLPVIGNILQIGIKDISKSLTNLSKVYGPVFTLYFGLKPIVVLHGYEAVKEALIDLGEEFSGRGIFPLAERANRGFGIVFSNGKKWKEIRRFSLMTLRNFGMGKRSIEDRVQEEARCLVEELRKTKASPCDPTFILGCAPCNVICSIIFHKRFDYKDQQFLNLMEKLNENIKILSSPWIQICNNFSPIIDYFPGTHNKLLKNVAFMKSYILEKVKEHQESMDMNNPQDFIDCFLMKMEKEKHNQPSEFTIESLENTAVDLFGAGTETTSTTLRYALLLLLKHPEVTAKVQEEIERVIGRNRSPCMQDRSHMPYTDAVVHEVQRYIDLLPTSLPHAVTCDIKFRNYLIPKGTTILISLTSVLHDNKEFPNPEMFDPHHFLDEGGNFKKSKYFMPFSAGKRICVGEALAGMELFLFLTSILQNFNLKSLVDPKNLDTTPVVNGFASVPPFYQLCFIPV
CYP2C19 inh = blockers of cytochrome P450 2C19 activity – biochemical, luminescence, ADME assay, primary screen | CYP2C19 Supersomes, luciferin-H EGE luminescence, 30 min | actives 21% (n = 96,000) | inhibition, % at 5 µM;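 active = CYP2C19 inhibition above a set limit at 5 µM in the primary screen, cut at about 50% in these data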
CYP2C19 activ = human CYP2C19 activators, primary screen, biochemical, luminescence; Cytochrome P450 2C19 (Homo sapiens), P33261; recombinant CYP2C19, luciferin-H EGE luminescence; active compounds read high; 0 = fully inhibited enzyme, 1 = untreated enzyme; activation factor at 5 µM; 96,000 tested, under 10 active; AID 1025, 2008;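 active = activation factor of at least 2 at 5 µM in the primary screen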
PostGolgi ctrl = growth inhibition of yeast control strain, primary screen, counter-screen for post-Golgi transport modulator project; AID 738, 2007; efflux-deficient yeast background strain, growth absorbance A615, 16 h; inhibition, % at 10 µM; actives 5% (n = 98,000)
PostGolgi yeast = phenotypic screen on post-Golgi transport, primary screen; actives 0.9% (n = 98,000); inhibition, % at 10 µM; post-Golgi transport phenotypic cell assay;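 note: yeast cells grown in 1536-well plates; yeast grown about 18 h at 30C before absorbance read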
CYP2C9 inh = blockers of cytochrome P450 2C9 activity – biochemical, luminescence, ADME assay, primary screen. P11712. inhibition, % at 5 µM. actives 20% (n = 96,000). CYP2C9 Supersomes, luciferin-H conversion;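 active = blocking of liver enzyme CYP2C9 beyond about 50% at 5 µM, limit read from the data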
Of the large screens only hits and unclear results are named; the others gave an inactive call. Cut-off read from the data, not from the text of the source, unless noted: active = inhibition above about 30%; inactive = the rest.

OC(COCc1ccccc1)CN1CCN(c2ccccc2)CC1 (stereo not drawn)	none
COCCn1nnnc1C(C(C)C)N1CCOCC1 (stereo not drawn)	PostGolgi ctrl 39.9
CN(C)C(=O)c1ccc(NC(=O)c2cncc(Br)c2)cc1	none (no result: CYP2C9 act, CYP2C19 inh, CYP2C19 activ, CYP2C9 inh)
COc1ccccc1CNC(=O)C(NS(=O)(=O)c1ccc2c(c1)oc(=O)n2C)C(C)C (stereo not drawn)	none
CCOC(=O)c1ccc(NC(=O)CC2Sc3ncnn3C2=O)cc1 (stereo not drawn)	none
CCCCNC(=S)Nc1ccccc1F	none
CC(C)[C@H](NC(=O)OC(C)(C)C)c1nnc(SCc2cccc(F)c2)o1	none
COc1ccc(C(C)=O)cc1COC(=O)c1c(C)noc1C	CYP2C19 inh 61, CYP2C9 inh 52
CCOC(=O)CCNC(C(=O)OCC)c1ccccc1 (stereo not drawn)	none
O=C(CN1CCCC1=O)NC1(C(F)(F)F)NC(=O)N(Cc2ccccc2)C1=O (stereo not drawn)	none
Cn1nc(-c2ccc(C(=O)N3CCN(Cc4ccccc4)CC3)cc2)c2ccccc2c1=O	CYP2C19 inh 68.8, CYP2C9 inh 73.0
COc1cc2c(cc1NC(=O)/C=C/c1ccccc1)oc1ccccc12	CYP2C9 inh 78
O=C1c2ccccc2C(Nc2ccc(S(=O)(=O)N3CCOCC3)cc2)N1Cc1ccco1 (stereo not drawn)	CYP2C9 inh 60
COc1ccc2[nH]c(=O)c(CN(C(=O)C3CCCO3)c3cccc(C)c3)cc2c1 (stereo not drawn)	none (no result: PostGolgi ctrl, PostGolgi yeast)
O=C1N/C(=N/Nc2ccccc2)S/C1=C\c1ccccc1	CYP2C19 inh 53, CYP2C9 inh 67
Cc1ccc2cc(C)c3nnc(SCC(=O)Nc4nc5c(s4)CCCC5)n3c2c1C	CYP2C9 inh 50.5
O=C1c2ccccc2C(Nc2ccc(S(=O)(=O)N3CCCCCC3)cc2)N1c1ccccn1 (stereo not drawn)	none
CCOc1ccc(S(=O)(=O)N(CC(=O)N/N=C/c2cccs2)c2ccc(C)cc2)cc1	CYP2C19 inh 53
Cc1ccc(NC(=O)CCN2CCN(C/C=C/c3ccccc3)CC2)cc1C	CYP2C9 act 2.2
COc1ccc2oc(-c3ccccc3)c(C(N)=O)c2c1	none
CCOc1ccc(C(=O)NCC(=O)OCC(=O)Nc2ccccc2OC)cc1	none
CCOC(=O)Cc1csc(NC(=S)NC(=O)c2ccccc2C)n1	none
CC(C)(C)c1cc(C(F)(F)F)nc(SCCCNC(=O)c2ccco2)n1	CYP2C19 inh 92.1, CYP2C9 inh 87.8
Cc1cccc(OCc2nnc(SCC(=O)N(C(C)C)C(C)C)n2Cc2ccco2)c1C	CYP2C19 inh 53.5
O=C(CN(C1CCCCC1)S(=O)(=O)c1ccccc1)N1CCCC1	CYP2C9 inh 51.2
CCOC(=O)c1c(C)n(C)c2ccc(OCC(O)Cn3nc(C)cc3C)cc12 (stereo not drawn)	CYP2C19 inh 78, CYP2C9 inh 74
C=C(C)CNC(=S)N/N=C(\C)c1ccc(-n2ccnc2)cc1	CYP2C19 inh 100, CYP2C9 inh 100
CCOC(=O)C1CCCN(C(=O)CCc2ccccc2)C1 (stereo not drawn)	none
C=CCn1c(SCC(=O)c2cc(C)n(Cc3cccs3)c2C)nnc1-c1ccncc1	none
Cc1nnc(SCC(=O)Nc2ncc(Cl)cc2Cl)n1Cc1ccccc1	none
CC(=O)Nc1cc2c(cc1NC(=O)c1cnccn1)OCCO2	none
Cc1n(CC(O)COCc2ccccc2)c2ccccc2[n+]1C (stereo not drawn)	none
CCOc1cc2[nH]c(=O)n(CCCC(=O)NCc3ccc(OC)cc3)c(=O)c2cc1OCC	none
O=C(CN1CCC2(CC1)OCCO2)c1ccc2cc[nH]c2c1	CYP2C19 inh 85.5
CCC(=O)c1ccc(N2CCN(C(=O)Cc3ccccc3)CC2)c(F)c1	CYP2C19 inh 78.1, CYP2C9 inh 95.4
CN(C)c1nc2c(c(=O)[nH]c(=O)n2C)n1Cc1ccccc1Br	none
COc1ccc(C(=O)C2CCN(C(=O)c3ccc(C)cc3)CC2)cc1	none
FC(F)(F)c1nc(Oc2ccccc2)c2ccccc2n1	none
CN1CCN(C2=C(Cl)C(=O)N(CCc3ccccc3)C2=O)CC1	CYP2C19 inh 56
